Screening data from PubChem.
Rows were chosen to be rich in hits. Some 2.9% of all compounds tested hit in one or more screens of this group.
B2AR arrestin = recruits beta-arrestin to the human beta2-adrenergic receptor; AID 492947; P07550; Potency, µM (titrated, usually from 46.1 µM), without a hit: at the highest dose activation, usual class: activators; beta-arrestin recruitment to beta2AR, cell-based reporter; 0.02% of 330,000 active; active means well fitted activation curve with a large enough effect; inconclusive means small, poorly fitted or top-dose-only effect;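 further: potency means the concentration at half of the fitted maximal effect; 0% = DMSO controls and full agonism = EC100 isoproterenol or metaproterenol; nearly all actives have a fitted effect of over 65% in size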
Target sequence (P07550 whole entry, looked up): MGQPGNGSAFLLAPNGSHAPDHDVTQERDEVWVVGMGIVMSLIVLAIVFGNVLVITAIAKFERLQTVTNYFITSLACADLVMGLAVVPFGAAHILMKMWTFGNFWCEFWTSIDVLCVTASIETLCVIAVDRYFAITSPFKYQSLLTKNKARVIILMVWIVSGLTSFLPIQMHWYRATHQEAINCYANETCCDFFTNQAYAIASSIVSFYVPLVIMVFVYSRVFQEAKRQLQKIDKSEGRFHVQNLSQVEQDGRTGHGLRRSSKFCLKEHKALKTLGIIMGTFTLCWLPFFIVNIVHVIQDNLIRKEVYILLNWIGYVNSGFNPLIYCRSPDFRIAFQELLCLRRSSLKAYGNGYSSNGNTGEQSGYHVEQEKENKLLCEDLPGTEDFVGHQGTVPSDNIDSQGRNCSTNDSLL
TSHR antagonist = human thyrotropin receptor antagonism | P16473 | 0.2% of 330,000 active | TSHR-expressing cells, TSH-stimulated cAMP HTRF, 2 h; active compounds read low | activity change, negative = inhibition, % at 11.5 µM;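 active means activity change below a set negative limit, meaning inhibition stronger than a set level, cut at about -70% in these data; inconclusive means activity change between two set negative limits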; further: on the % scale 0 is the no-effect control and ±100 the full control effect
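Freshly harvested TSHR cells receive pin-tooled compound, then EC80 TSH at 4nM final. After 2 hours at 37 deg C, antibody in lysis buffer and cAMP-d2 are added; 30 minutes at ambient temperature precede the HTRF read.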
DRD3 antagonist = D3 dopamine receptor (human) antagonism; P35462; D3R cells, DiscoveRx beta-arrestin luminescence, antagonist mode; active compounds read low; max response, negative = inhibition, %; 2.5% of 360,000 active; AID 652054; in the data active means max response below about -50%; inconclusive means no clear call, values can overlap the other calls; further: on the % scale 0 is the no-effect control and ±100 the full control effect
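Cells expressing the human receptor were seeded at 1500 cells/well, incubated overnight at 37 degrees C in 5% CO2, then exposed to library compounds with dopamine controls for 90 minutes at 37 degrees C before luminescent detection.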
DRD3 agonist = D3 dopamine receptor (human) agonism. 0.58% of 410,000 active. max activation, %. P35462. D3R DiscoveRx beta-arrestin cells, luminescence, 90 min; in the data active means max activation above about 30%; further: 0% is about no effect
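Agonist mode: compounds and dopamine controls were applied to plated cells for 90 min at 37 degrees C after an overnight attachment at 1500 cells/well. Luminescent read-out followed 30 - 60 minutes at room temperature with DiscoveRx detection reagent.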
* hit, by the source's call; u = inconclusive; x = not tested or not shown; ! = not confirmed by another sample.

SMILES | B2AR arrestin | TSHR antagonist | DRD3 antagonist | DRD3 agonist
Cc1cc(C)c(CN2CCN(C(=O)Cn3cnc4c(NCc5ccccc5)ncnc43)CC2)c(C)c1 | 0% | -34 | 11 | 31*
Cc1ccc(CNC(=O)c2cc(C3CC3)nc3c2c(C)nn3-c2cccc(Cl)c2C)cc1 | x | x | x | -1
CCOc1ccc(NC(=O)c2ccc3c(c2)nnn3C2CCCC2)cc1 | x | x | x | -17
O=C(NCc1nnc(SCc2ccc(F)cc2)n1-c1ccccc1)C12CC3CC(CC(C3)C1)C2 | -1% | 0 | -51* | 0
O=C(Nc1cccc(Br)c1)Oc1cccc2cccnc12 | x | x | -83* | -24
C/C=C(\C)C(=O)NCCN1C2=NC[C@H](C)N2C[C@@H]1Cc1ccc(OC)cc1 | 0% | 12 | 9 | -8
O=[N+]([O-])c1ccc(N2CCN(CCO)CC2)cc1Sc1ccccn1 | 0% | -2 | -3 | -5
CC(C)(C)S(=O)N1Cc2cc(C(=O)N3CCc4ccccc4C3)nc(-c3cccc(-c4cccnc4)c3)c2[C@@H]1CCO (some centres undefined) | x | x | u | -6
C=C1C(=O)OC2C=C(CO)C3OC3C3OC3(C)CC(OC(=O)/C(=C/C)COC(C)=O)C12 (centres undefined) | x | x | -81* | -15
Cc1ccc(C(=O)NCC(c2ccco2)N2CCCCC2)s1 (centres undefined) | -1% | 4 | u | -8
O=C(NCc1cccs1)c1nn(-c2ccccc2)nc1CO | x | x | x | 12
CNS(=O)(=O)c1cn(CC(=O)N2CCN(c3ccc(Cl)cc3)CC2)cc1S(=O)(=O)NC | x | x | x | -7
CCC(=O)N1CCc2cc(Br)cc(S(=O)(=O)CCC(=O)NCc3cccc(OC)c3)c21 | x | x | x | -10
COc1ccc(C(NC(=O)C2CCN(CCc3ccccc3)CC2)c2ccccn2)cc1 (centres undefined) | x | x | -75* | -18
CCCCCn1c(=O)[nH]c2cc(C(=O)Nc3cc(OC)cc(OC)c3)ccc2c1=O | x | x | x | -4
C#CCOCCOCCOCCNc1nc(N2CCN(C(=O)CCCCCCCCCCNC(=O)[C@H](CCCCN)n3cc(C)nn3)CC2)nc(N2CCN(C(=O)CCCCCCCCCCNC(=O)[C@H](CCCN=C(N)N)n3cc(C[C@@H](C)CC)nn3)CC2)n1 | 0% | u | u | -21
COC(=O)c1ccc(NC(=O)CCN2CCCCC2)cc1 | 0% | 8 | -52*! | -4
Cc1cc(N2CCCC2)nc2ccc(NC(=S)NCCCN3CCC(C)CC3)cc12 | 0% | -5 | -66* | -23
COc1cccc(NC(=O)COC(=O)c2c3c(nc4ccccc24)CCC(C)C3)c1 (centres undefined) | 0% | -10 | 33 | 53*
CCOc1cc(NS(=O)(=O)c2ccccc2)c(OCC)cc1NC(=O)c1ccco1 | 0% | 20 | -51* | 0
Cc1cc(Cl)c(OCCCNCc2ccccc2)c(Br)c1 | 0% | -4 | -62* | -11
[O]=[Bi][O]C(=O)[O][Bi]=[O] | x | x | x | 7
COc1ccc(CN2CCN(c3ccccn3)CC2)cc1OCc1ccccc1 | 0% | -7 | -69* | -20
COc1ccccc1N1CCN(CC(O)COc2ccc3c(C)cc(=O)oc3c2)CC1 (centres undefined) | 2% | -5 | -77* | -22
O=C1c2ccccc2C(=O)N1CCc1csc(-c2ccccc2)n1 | 0% | -7 | -1 | -4
SMILES | B2AR arrestin | TSHR antagonist | DRD3 antagonist | DRD3 agonist
CCc1oc2ccccc2c1C(=O)CCN1CCCCC1 | -1% | -2 | -94* | -7
CCN(C(=O)c1cc2c(=O)oc3ccc(C)cc3c2s1)c1ccccc1C | x | x | x | 5
O=C(NCCN1CCOCC1)c1ccc(Cl)c(Cl)c1 | 0% | -9 | -20 | -23
Fc1ccc(-c2cc(-c3nc(-c4cccc(Cl)c4)no3)[nH]n2)cc1 | x | x | x | -8
CSc1ccccc1OC1CCN(Cc2ccccc2)CC1 | 0% | -16 | -92* | -33
CC(C)c1cnc2c(c1SCc1cccc(C(F)(F)F)c1)c(=O)n(C)c(=O)n2C | x | x | x | 10
CCOc1ccccc1C(=O)Nc1cc(-c2nc3cccnc3s2)ccc1C | x | x | x | -3
CCN(CC)c1ccc(C2C(C(=O)OC)=C(C)NC(C)=C2C(=O)OC)cc1 | -1% | -13 | -51* | -2
Fc1ccccc1COc1ccc(Br)cc1CNCc1cccnc1 | 0% | 7 | u | -10
O=C(O)CCNc1ccc(NCCC(=O)O)c2c1C(=O)c1ccccc1C2=O | 0% | -30 | -82* | -16
COc1cccc(NC(=O)c2oc3ccccc3c2NC(=O)Cc2cccc(C)c2)c1 | x | x | x | -8
Cc1ccsc1/C=N\NC(=O)c1cc(C(C)(C)C)[nH]n1 | 0% | 7 | -67* | -16
COc1ccccc1CNCC(=O)Nc1cc(S(=O)(=O)N2CCCCC2)ccc1C | 4% | 22 | -51* | 15
CCC(C)NCCOCCOc1ccccc1-c1ccccc1 (centres undefined) | 0% | -4 | -69* | -27
CN(c1ccccc1C(=O)Nc1cccc(Cl)c1Cl)S(C)(=O)=O | 0% | -11 | -57* | -11
Cc1ccc(/C=N/NC(=O)CSc2nc3ccccc3s2)o1 | -1% | -1 | -8 | -4
CC(C)c1ccc(OCCCCN2CCCCC2)cc1 | 0% | -1 | -88* | -21
CCC(=O)O[C@@H]1CC(=O)O[C@H](C)C/C=C/C=C/[C@H](O)[C@H](C)C[C@H](CC=O)[C@H](O[C@@H]2O[C@H](C)[C@@H](O[C@H]3C[C@@](C)(O)[C@@H](OC(=O)CC)[C@H](C)O3)[C@H](N(C)C)[C@H]2O)[C@H]1OC | x | x | x | 7
COc1ccc(CCNC(=O)CCn2c(=O)c3ccccc3n(Cc3ccccc3F)c2=O)cc1OC | x | x | x | 1
Cc1ccc(OC(=O)CSc2nnc(CNC(=O)c3ccccc3)o2)cc1 | x | x | x | 1
CN(C(=O)CSc1nc2ccc(NC(=O)c3cccs3)cc2s1)c1ccccc1 | x | x | x | 4
O=[N+]([O-])c1ccc(OCC(O)CNCCNc2nccc(C(F)(F)F)n2)cc1 (centres undefined) | 0% | -3 | -84* | -15
COc1ccc(C(=O)N2CCN(c3ccccc3OC)CC2)cc1 | 0% | -2 | 5 | -1
Cc1cc(C)n2cc(CSc3ccc(Cl)cc3)nc2n1 | -1% | -12 | 1 | 1
CCc1ccc2oc(-c3cccc(N)c3)nc2c1 | -1% | -4 | -52* | -4
COc1ccc2[nH]c3c(=S)nc[nH]c3c2c1 | 0% | 19 | -56* | 2
S=C1SCN(Cc2ccccn2)CN1Cc1ccco1 | 0% | 3 | -62* | -20
CC(=O)N1CN(C2CCS(=O)(=O)C2)Cc2c1sc1c2CCCC1 (centres undefined) | 0% | 7 | -56* | 9
CC(C)N(CCNC(=O)c1ccc(CS(=O)(=O)c2c(Cl)cccc2Cl)o1)Cc1ccccc1 | 0% | -10 | -70* | -22
NC(=O)c1ccc(CN2CCc3ccccc3C2)cc1 | 0% | -44 | -82* | -22
